This note sets out measurements from PubChem BioAssay (NCI).

About 83,000 compounds went through this panel and 20% of them were active in at least one assay; those are over-represented in the sample as a whole.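 Results are percent growth after 48 hours of single-concentration exposure. 100 means growth as in untreated cells, lower positive values show inhibition; negative values down to -100 show cell death.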 Values without a mark were called inactive. The source made the active and inactive calls. Rule for the calls: active = growth percent below 10; inactive = the rest.

Assay in all cases: NCI-60 one-dose screen, 48 h (100 = growth as untreated, 0 = no growth, -100 = all killed)
Assay [1] has as its system K-562 leukemia. The settings on record: 10 µM unless noted.
In assay [2] the test system is MALME-3M melanoma. To be noted: 10 µM unless noted.
Assay [3] deals with MDA-MB-231 breast. The settings on record: 10 µM unless noted.
The test system of assay [4] is RXF 393 renal. The settings on record: 10 µM unless noted.
Assay [5] relates to SF-268 CNS. To be noted: 10 µM unless noted.
Assay [6] relates to SF-295 CNS. To be noted: 10 µM unless noted.
The subject of assay [7] is SF-539 CNS. To be noted: 10 µM unless noted.
Assay [8] relates to UACC-257 melanoma. The settings on record: 10 µM unless noted.
Assay [9] deals with M14 melanoma. The settings on record: 10 µM unless noted.
The test system of assay [10] is HCT-15 colon. To be noted: 10 µM unless noted.
Assay [11] concerns HT29 colon. The settings on record: 10 µM unless noted.
For assay [12], the system named is SNB-75 CNS. To be noted: 10 µM unless noted.
Assay [13] deals with SNB-19 CNS. The settings on record: 10 µM unless noted.
In assay [14] the test system is U251 CNS. To be noted: 10 µM unless noted.
Assay [15] deals with PC-3 prostate. To be noted: 10 µM unless noted.
The test system of assay [16] is SK-MEL-5 melanoma. To be noted: 10 µM unless noted.
The subject of assay [17] is UACC-62 melanoma. The settings on record: 10 µM unless noted.
Assay [18] concerns LOX IMVI melanoma. To be noted: 10 µM unless noted.
The subject of assay [19] is SK-MEL-28 melanoma. To be noted: 10 µM.
For assay [20], the system named is SK-MEL-2 melanoma. The settings on record: 10 µM unless noted.

`COC(=O)/C(CCC=C(C)C)=C1\[C@@H](OC(C)=O)C[C@@]2(C)[C@H]1C[C@@H](O)[C@H]1[C@@]3(C)CC[C@H](NCc4ccccc4)[C@@H](C)[C@@H]3CC[C@@]12C`: the growth in assay [1] was 11%; in assay [2], 68%; in [3], 63.6%; in [4] it was 49.6%; in assay [5], 64.1%; in assay [6], 85.7%. The growth is 70% in assay [7]; 75.4% in [8]; 49.8% in [9]; 31% in assay [10]; 14.8% in assay [11]; 65.1% in [12]. The growth was 81.9% in assay [13]; 49.2% in assay [14]; 31.3% in assay [15]; 59.4% in [16]; 69.3% in [17]; 47.3% in assay [18]. The growth was 74.6% in [19] and 94.4% in assay [20].

For the molecule `O=C(c1nc2ccccc2[nH]1)C1C(c2ccc([N+](=O)[O-])cc2)C2CC3CCCCC3N2[C@@]12C(=O)Nc1cc(Cl)ccc12` (stereo not given in full), the growth in [1] was 12.2%; in [2], 15%; in [3], 26.6%; in assay [4], 14.7%; in assay [5] it was 41.3%; in [6], 16.5%. Besides, the growth is 40.4% in [7]; 25.7% in assay [8]; 21.2% in assay [9]; 11% in [10]; 18.5% in [11]; 27.4% in [12]. Further, the growth is 27.5% in assay [13]; 25.5% in [14]; 22.3% in assay [15]; -57.1% (active) in assay [16]; 20.5% in assay [17]; 25.1% in assay [18]. Moreover, the growth in [19] is 44.9%; in [20] it was 48.3%.

As for `COc1ccc(N(C)c2nc(N)nc3sc4c(c23)CCCC4)cc1`, the growth is 7.85% (active) in assay [1]; 50.1% in [2]; 25.5% in assay [3]; 46.6% in assay [4]; 30% in [5]; 14.5% in assay [6]. The growth in assay [7] is -6.54% (active); in assay [8], 39%; in [9], 1.13% (active); in assay [10], 4.87% (active); in assay [11] it was -4.37% (active); in assay [12] it was 51.3%. Besides, the growth was 23.8% in [13]; 15.8% in [14]; 27% in [15]; -24.9% (active) in assay [16]; 42.9% in assay [17]; 22.6% in assay [18]. In addition, the growth in assay [19] is 55%; in [20], 16.6%.

In the case of `CCN1C(=O)N(CC)C2Nn3c(s/c(=C4\C(=O)N(C(C)C)c5ccccc54)c3=O)=NC21` (stereo not given), the growth is 13.8% in [1]; 71.4% in assay [2]; 24% in [3]; 44.5% in assay [4]; 51.8% in assay [5]; 19% in [6]. Besides, the growth in assay [7] is 11.5%; in [8] it was 28.9%; in assay [9], 21.9%; in assay [10], 22.3%; in assay [11], 11.6%; in [12] it was 60.2%. Moreover, the growth in assay [13] is 46.4%; in assay [14] it was 28.1%; in [15] it was 26.3%; in [16], 41.4%; in assay [17] it was 36.4%; in assay [18], 40.6%. For the same molecule, the growth in assay [19] is 55.1%; in [20], 72.9%.

For `O=C1c2cc(Cl)ccc2Oc2cc([N+](=O)[O-])ccc2N1c1ccc(F)cc1F`, the growth is 78.8% in [1]; 103% in assay [2]; 83% in [3]; 89.6% in [4]; 72.9% in assay [5]; 94.6% in assay [6]. Also, the growth in assay [7] is 96.7%; in assay [8], 91%; in [9], 99.2%; in assay [10], 86.9%; in assay [11], 79%; in assay [12] it was 69.8%. The growth in assay [13] is 91.9%; in assay [14], 86.6%; in [15] it was 89.4%; in assay [16], 68.7%; in [17] it was 81.2%; in assay [18], 95.4%. Moreover, the results for the growth in assay [19] and in assay [20] were 114% and 80.3%, respectively.

`COC(=O)/C(CCC=C(C)C)=C1\[C@@H](OC(C)=O)C[C@@]2(C)[C@H]1C[C@@H](O)[C@H]1[C@@]3(C)CC[C@H](NC(=O)c4cnccn4)[C@@H](C)[C@@H]3CC[C@@]12C`: the growth is 85.5% in assay [1]; 100% in assay [2]; 96.5% in assay [3]; 107% in [4]; 94.8% in assay [5]; 103% in assay [6]. Also, the growth in [7] was 105%; in assay [8], 110%; in assay [9], 99.8%; in assay [10], 96.3%; in assay [11], 99%; in assay [12], 86.3%. Besides, the growth is 96.5% in assay [13]; 98.3% in assay [14]; 86.2% in assay [15]; 96.5% in assay [16]; 86.6% in assay [17]; 93.5% in [18]. Besides, the growth in assay [19] was 111%; in assay [20], 118%.

`CCOC(=O)C1=C(C)N=c2s/c(=C\c3cc(Cl)ccc3O)c(=O)n2C1c1ccc(OC)cc1` (stereo not given): the growth in assay [1] is 73.8%; in assay [2] it was 109%; in assay [3], 95.1%; in assay [4] it was 80.9%; in assay [5], 107%; in assay [6] it was 111%. For the same molecule, the growth in [7] was 118%; in assay [8], 101%; in [9] it was 88.4%; in assay [10], 98.6%; in assay [11] it was 72.9%; in [12], 89%. Also, the growth in assay [13] is 99%; in [14], 85.4%; in [15] it was 85.2%; in assay [16] it was 88.5%; in assay [17] it was 94%; in assay [18] it was 95.2%. The growth was 106% in assay [19] and 94.6% in assay [20].
